# Results: article PMC4336329 (PLoS ONE, 2015)
# Screen size: about 310,000 compounds; about 14,000 (4.5%) showed an effect of 50% or more. Effects have a minus sign here. The list comes from a sample in which strong results are over-represented; it also holds similar structures and randomly drawn compounds.
# Target: human ether-à-go-go-related gene (hERG) potassium channel (human, UniProt Q12809)
# Assay: primary screen, population patch clamp on CHO cells stably expressing hERG; higher = less effect of the substance
# 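Further: peak tail current of the secondary pulse compared with the same well before compound.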
# human ether-à-go-go-related gene (hERG) potassium channel, sequence (Q12809 whole entry, looked up): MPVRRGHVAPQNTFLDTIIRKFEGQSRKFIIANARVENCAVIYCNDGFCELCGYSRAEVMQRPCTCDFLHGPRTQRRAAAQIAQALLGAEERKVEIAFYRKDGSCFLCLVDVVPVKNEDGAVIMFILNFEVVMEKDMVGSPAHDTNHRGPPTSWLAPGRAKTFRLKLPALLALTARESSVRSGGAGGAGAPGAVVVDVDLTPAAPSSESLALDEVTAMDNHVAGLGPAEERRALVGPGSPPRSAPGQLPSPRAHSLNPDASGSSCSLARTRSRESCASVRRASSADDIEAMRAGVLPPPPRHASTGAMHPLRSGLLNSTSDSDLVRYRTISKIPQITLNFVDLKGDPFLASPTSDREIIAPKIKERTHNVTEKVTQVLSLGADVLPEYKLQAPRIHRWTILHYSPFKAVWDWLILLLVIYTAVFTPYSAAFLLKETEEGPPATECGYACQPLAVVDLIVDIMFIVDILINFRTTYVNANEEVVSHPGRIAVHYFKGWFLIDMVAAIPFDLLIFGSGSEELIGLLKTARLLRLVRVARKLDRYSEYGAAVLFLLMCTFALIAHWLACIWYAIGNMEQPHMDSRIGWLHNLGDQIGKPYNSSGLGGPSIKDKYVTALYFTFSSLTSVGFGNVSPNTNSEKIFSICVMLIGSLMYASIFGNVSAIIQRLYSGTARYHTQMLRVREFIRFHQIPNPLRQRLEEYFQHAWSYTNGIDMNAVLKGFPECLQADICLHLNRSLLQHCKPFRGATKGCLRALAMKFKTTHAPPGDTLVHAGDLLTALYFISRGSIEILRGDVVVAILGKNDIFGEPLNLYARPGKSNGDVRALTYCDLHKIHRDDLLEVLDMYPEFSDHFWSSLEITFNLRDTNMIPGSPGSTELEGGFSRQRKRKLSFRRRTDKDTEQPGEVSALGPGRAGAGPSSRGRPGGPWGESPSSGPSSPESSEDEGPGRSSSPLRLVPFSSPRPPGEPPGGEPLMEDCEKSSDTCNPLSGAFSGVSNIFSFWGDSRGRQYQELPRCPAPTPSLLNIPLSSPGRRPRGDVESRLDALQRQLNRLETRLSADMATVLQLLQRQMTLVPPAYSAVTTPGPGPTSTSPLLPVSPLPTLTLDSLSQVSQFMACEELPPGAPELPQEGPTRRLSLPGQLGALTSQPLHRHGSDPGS
row,Compound,"hERG current change (%, negative = inhibition) at 10uM"
1,Cc1nc(Cc2nnc(SCC(=O)Nc3c(C)cccc3C)o2)cs1,15.1%
2,Cc1cc(O)c(C(C)C)cc1NC(=O)c1cccc(Cl)c1,-13.4%
3,Cc1cccn2c(=O)c3cc(C(=O)NC4CCCC4)c(=N)n(C4CCCC4)c3nc12,-79.2%
4,CN(C)S(=O)(=O)c1cccc(-c2csc(=Nc3ccccc3)n2CCCN2CCOCC2)c1,-26.5%
5,Clc1ccc(CSc2nncn2-c2ccccn2)cc1,-28.7%
6,COc1cccc(CC2(CO)CCCN(Cc3[nH]c4ccc(C)cc4c3C)C2)c1 (stereo not drawn),-74.7%
7,CC12CCC(=O)N1C(C(=O)OCC(=O)Nc1cc(S(=O)(=O)N3CCCCC3)ccc1Cl)CS2 (stereo not drawn),-48.2%
8,C=C1CCC2[C@](C)(CO)[C@H](O)CC[C@@]2(C)[C@@H]1C/C=C1\C(=O)OC[C@H]1O (stereo partly drawn),18.9%
9,COc1ccc(NC(=O)Cn2cc(C#N)c3ccccc32)cc1,15.3%
10,Fc1ccccc1CNc1ccc(Cl)cc1,-8.14%
11,O=C(NCc1cccs1)C1CCN(S(=O)(=O)c2ccc(Cl)cc2)CC1,4.41%
12,Cc1csc(=O)n1CCC(=O)OCc1nnc(-c2ccccc2)o1,-8.45%
13,Cc1cccc(CN2CCN(C(=O)Cc3ccccc3)CC2)c1.O=C(O)C(=O)O,4.99%
14,c1ccc(-c2oc3ncnc(NCCCN4CCOCC4)c3c2-c2ccccc2)cc1,-87.1%
15,COc1ccc(NC(=O)CCNS(=O)(=O)c2ccc(NC(C)=O)cc2)cc1Cl,22.8%
16,COc1ccc(Cl)c2sc(N(Cc3cccnc3)C(C)=O)nc12,13.2%
17,CC1=C(C(=O)Nc2ccccc2)C(c2ccc(O)cc2)N2C(=O)CSC2=N1 (stereo not drawn),3.47%
18,CCOc1ccc(NC(=O)c2c3c(nc4ccccc24)CCC3)cc1,8.95%
19,O=[N+]([O-])c1ccc(C(O)CN2CCN(C/C=C/c3ccccc3)CC2)cc1 (stereo not drawn),-76.9%
20,O=C(NC1CCN(Cc2ccccc2)CC1)c1cccc(S(=O)(=O)Nc2ccc(F)cc2)c1,-63.8%
21,CN(c1ccccc1)S(=O)(=O)c1cccc(C(=O)NCc2ccccc2)c1,-18.3%

row,Compound,"hERG current change (%, negative = inhibition) at 10uM"
1,O=C(CCC(=O)c1ccc(F)cc1)Nc1cccnc1,1.31%
2,CCO[C@@H]1OC(C(=O)N2CCN(Cc3ccc4c(c3)OCO4)CC2)=C[C@H](c2cn(C(C)=O)c3ccccc23)[C@H]1CCCO,-39.7%
3,CCc1cccc2c(C(=O)COC(=O)c3cnc(C)cn3)c[nH]c12,2.87%
4,COc1ccc2[nH]c3c(NCCN(C(C)C)C(C)C)ncnc3c2c1,-70.7%
5,CCO[C@@H]1OC(C(=O)NCc2ccccc2)=C[C@H](c2cn(C(C)=O)c3ccccc23)[C@H]1CCCO,-82.9%
6,Clc1ccc2c(c1)C(c1ccccc1Cl)=NCc1nnc(N3CCN(CCOc4ccccc4)CC3)n1-2.O=C(O)/C=C/C(=O)O,-72.7%
7,CCCCC(=O)Nc1ccc(C(=O)Nc2ccc(OC)cc2[N+](=O)[O-])cc1,-8.04%
8,Cc1cc(NC(=O)/C=C/c2cccc(Cl)c2)n(-c2nc3ccccc3[nH]2)n1,-1.83%
9,O=C(CC1Nc2ccccc2NC1=O)c1ccccc1 (stereo not drawn),-2.01%
10,CC1(C)c2[nH]c3ccccc3c2C[C@@H]2C(=O)N(Cc3ccccc3Cl)C(=O)N21,15.4%
11,CCc1ccc2nc(N(CCCN(C)C)C(=O)c3ccc(C(=O)c4ccccc4)cc3)sc2c1.Cl,-12.5%
12,Cc1cc(Cl)ccc1OCC(=O)NNC(=O)c1cnccn1,11.6%
13,O=C(CSc1ccc2nnc(-c3ccccn3)n2n1)N1CCN(c2ccccc2)CC1,-86.7%
14,O=C(O)COc1ccccc1/C=C1\SC(=S)N(c2cccnc2)C1=O,-10.1%
15,CCOC(=O)c1cc(-c2ccccc2)nn1CC1CC(c2ccc(Cl)cc2)=NO1 (stereo not drawn),-16.2%
16,CCOC(=O)CC(=O)CSc1nc2c(sc(=S)n2-c2ccc(C)c(C)c2)c(=O)[nH]1,-10.7%
17,CCn1c(SCC(=O)Nc2ncc(C(F)(F)F)cc2Cl)nnc1-c1cccc(C)c1,-69.9%
18,COc1ccc(CCN(C)CC(O)COC(c2ccc(F)cc2)c2ccc(F)cc2)cc1OC (stereo not drawn),-79.2%
19,O=C(NCCc1cccc(F)c1)[C@@H]1CSC2c3ccccc3C(=O)N21 (stereo partly drawn),-13.9%
20,Cn1c(NC(=O)C[n+]2cc(-c3ccc(Cl)cc3)n3c2CCC3)cc(=O)n(C)c1=O.[Cl-],11.3%
21,O=C(CCn1c(=O)[nH]c2ccsc2c1=O)Nc1ccc(F)c(F)c1,21%

row,Compound,"hERG current change (%, negative = inhibition) at 10uM"
1,COc1ccc(CCN(C)Cc2nc(Cc3ccc(OC)c(OC)c3)no2)cc1OC,0.332%
2,Cc1ccc(N2CCN(C(=O)c3ccccc3)CC2)c(C)c1,-18.4%
3,COc1ccc(N2CCN(S(=O)(=O)c3ccc4c(c3)NC(=O)CC(=O)N4)CC2)cc1,13.2%
4,CCOC(=O)/C(C#N)=C/Nc1ccccc1OC,0.538%
5,COc1ccc(CCN(Cc2cccs2)S(=O)(=O)c2ccc(-n3cnnn3)c(OC)c2)cc1OC,10.4%
6,Cc1cc(C)cc(OCC(=O)N/N=C/c2ccco2)c1,37.4%
7,COc1ccc(CCN2CN(S(=O)(=O)c3ccccc3)c3nc4ccccc4nc32)cc1OC,-0.784%
8,CCOC(=O)C1CCN(C(=O)CCc2c(C)nc3cc(-c4ccc(OC)cc4OC)nn3c2C)CC1,-70.7%
9,COCCn1c(C(=O)N2CCCC2)cc2c1C[C@H]1CN(C(=O)c3ccccc3)[C@@](Cc3ccc(F)cc3)(C(=O)OC)[C@@H]21,-39.3%
10,Cc1nc(Nc2ccccc2)sc1-c1ccccc1,1.73%
11,CCc1ccc(N(CC(=O)NC2CCCC2)S(=O)(=O)c2c(C)noc2C)cc1,-7.76%
12,COc1ccc(OC)c(CCNC(=O)CC2(CC3=NS(=O)(=O)c4ccccc4N3)CCCC2)c1,-11.2%
13,Cc1cc(NC(=O)c2cc(CC(C)C)on2)no1,7.66%
14,N#CCCN(CCC#N)C(=O)C1c2ccccc2Oc2ccccc21,14.4%
15,COc1cccc(N2C(=O)CN(Cc3ccc(OC)c(OC)c3)C2=S)c1,17%
16,CCOc1ccc(CCNc2nc3c(c(=O)n(C)c(=O)n3C)n2CC)cc1OCC,3.1%
17,CC(C)Sc1nc2c([nH]1)c(=N)ncn2Cc1ccccc1,-5.52%
18,Cc1ccc(OCc2ccc(C(=O)N3CCOCC3)cc2)cc1C,-12.7%
19,Fc1ccc(NC(=S)NCCc2ccccc2)c(F)c1F,-1.12%
20,COc1cc(/C=N\NC(=O)CNC(=O)C(c2ccccc2)c2ccccc2)ccc1O,-25.7%
21,COc1ccccc1-c1ccc(C(=O)O)o1,7.06%
